Screening data from PubChem.
Shown is part of a subset that was picked to be rich in hits.
BLM helicase inh: Bloom syndrome helicase (human) inhibition; recombinant BLM DNA unwinding, fluorescence dequenching; Potency, µM (highest dose often 56.1 µM), for inactives: at the top dose activity change, negative = inhibition, actives largely listed as inhibitors; hit rate 0.2% among 350,000; AID 2528;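 further: plate controls were vehicle for no effect and no enzyme for full effect; nearly all actives have a fitted effect of over 35% in size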
TDP1 block: TDP1 (human) enzyme inhibition. Q9NUW8. recombinant TDP1, AlphaScreen DNA substrate cleavage. Potency, µM (series often up to 130 µM), for inactives: at the highest dose activity change, negative = inhibition, most hits filed as inhibitors. hit rate 0.28% among 350,000; further: nearly all actives have a fitted effect of over 40% in size
Target sequence (Q9NUW8 whole entry, looked up): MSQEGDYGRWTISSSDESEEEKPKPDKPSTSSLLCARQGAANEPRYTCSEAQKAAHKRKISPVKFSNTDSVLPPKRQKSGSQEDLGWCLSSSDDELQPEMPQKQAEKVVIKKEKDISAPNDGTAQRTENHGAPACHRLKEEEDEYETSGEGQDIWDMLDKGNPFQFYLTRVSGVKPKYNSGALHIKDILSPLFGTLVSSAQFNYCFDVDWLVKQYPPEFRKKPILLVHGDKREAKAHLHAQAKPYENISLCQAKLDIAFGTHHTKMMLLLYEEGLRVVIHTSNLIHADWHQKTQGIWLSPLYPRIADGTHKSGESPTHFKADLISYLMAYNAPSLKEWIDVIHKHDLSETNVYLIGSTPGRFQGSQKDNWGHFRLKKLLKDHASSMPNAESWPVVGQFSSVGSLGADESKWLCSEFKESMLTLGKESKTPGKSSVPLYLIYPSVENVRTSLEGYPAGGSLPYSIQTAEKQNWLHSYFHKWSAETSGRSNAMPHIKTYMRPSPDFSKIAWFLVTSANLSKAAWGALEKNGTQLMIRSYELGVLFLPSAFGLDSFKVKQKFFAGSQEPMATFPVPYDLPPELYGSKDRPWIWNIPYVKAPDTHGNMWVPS
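E. coli-derived human Tdp1, 1 nM final. Cpd preinc 15 min RT; substrate 15 nM final, 5 min RT; AS bead mix 10 ug/ml final, 10 min RT. Signal loss = tyrosine-FITC cleavage. No-enzyme wells = max signal.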
GCN5L2 inh: inhibitors of human GCN5L2 histone acetyltransferase | GCN5L2 HAT assay, ThioGlo1 CoA-SH fluorescence | hit rate 0.21% among 390,000 | Q92830 | Potency, µM (titrated, usually from 58.9 µM), inactives show top-dose activity change, negative = inhibition, usual class: inhibitors
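Enzyme at 20nM final was mixed with library compounds for 15 min at room temperature. Peptide H3(1-25) at 75uM, acetyl-CoA at 70uM and ThioGlo1 at 50uM were then added. Plates were read immediately and after 20 min (Ex340nm/Em540nm).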
KDM4E inh: blocks human JMJD2E demethylase activity; B2RXH2; JMJD2E catalytic domain, FDH-coupled NADH fluorescence (FDH is formaldehyde dehydrogenase); Potency, µM (top dose mostly 57.1 µM), inactives show at the top dose activity change, negative = inhibition, usual class: inhibitors; hit rate 1.6% among 230,000; AID 2147; active means well fitted inhibition curve with a large enough effect, not every such curve was filed as active; inconclusive means small, poorly fitted or top-dose-only effect, or another doubt; inactive means no such curve, though single readings can be large or run the other way;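 further: 0% = wells with enzyme and -100% = buffer wells without enzyme; nearly all actives have a fitted effect of over 50% in size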
RECQ1 inh-1: blocks DNA unwinding by human RECQ1. AID 2549. Potency, µM (doses to about 57.3 µM), inactives show at the highest dose activity, negative = inhibition, actives largely listed as inhibitors. hit rate 0.54% among 240,000. RECQ1 DNA unwinding, red fluorescence kinetic read;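 further: plate controls were vehicle for no effect and no enzyme for full effect; nearly all actives have a fitted effect of over 30% in size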
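RECQ1T1 50 nM; forked duplex (20 bp + 30-nt ss tails) 200 nM, ATP 2 mM final; pH 8.0, 2 mM MgCl2, 2.5 ug/ml poly(dI-dC); 15 min compound preincubation; discontinuous kinetic read over 2 h at RT.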
APE1 inh: APE1 (human) endonuclease inhibition; recombinant APE1, TAMRA/BHQ-2 abasic DNA cleavage fluorescence; Potency, µM (doses to about 65.8 µM), for the others: at the top dose activity change, negative = inhibition, most hits filed as inhibitors; hit rate 0.35% among 350,000;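 further: plate controls were vehicle for no effect and reference inhibitor for full effect; nearly all actives have a fitted effect of over 55% in size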
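Endonuclease cleavage of a quenched abasic-site DNA duplex (50 nM) by APE1 (0.75 nM) was tracked by TAMRA dequenching. Compounds were preincubated with enzyme 15 min at room temperature; data normalized to buffer-only and DMSO wells plus NSC13755 control.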
RECQ1 conf: confirmation of human RECQ1 helicase inhibitors | shares compounds with RECQ1 inh-1 | RECQ1 helicase DNA unwinding, fluorescence | Potency, µM (top dose mostly 229 µM), without a hit: top-dose activity change, negative = inhibition, actives largely listed as inhibitors | hit rate 28% among 610 | AID 2708; further: nearly all actives have a fitted effect of over 45% in size
RECQ1 ADP FP: counter-screen for RECQ1 inhibitors: ADP displacement | ADP fluorescence polarization displacement counterscreen | hit rate 27% among 530 | shares compounds with RECQ1 inh-1 | Potency, µM (highest dose often 228 µM), for the others: at the top dose activity change, negative = inhibition, actives largely listed as inhibitors; further: nearly all actives have a fitted effect of over 45% in size
RECQ1 inh-2: RECQ1 helicase inhibition confirmed, round 2; shares compounds with RECQ1 inh-1; recombinant RECQ1 DNA unwinding, red fluorescence; Potency, µM (doses to about 119 µM), for the others: at the highest dose activity, negative = inhibition, most hits filed as inhibitors; hit rate 15% among 1,100; AID 504841; further: nearly all actives have a fitted effect of over 50% in size
* = called active by the depositor; i = inactive; ? = inconclusive; . = no result shown; [ ] = dose if it differs, or a comment. Unless noted, the call rests on the fitted dose curve; in most records, active means well fitted curve in the direction sought with a large enough effect; inconclusive means small, poorly fitted or top-dose-only effect, or another doubt; inactive means no such curve, though single readings can be large; an effect the other way counts as inactive or inconclusive. Unless noted, on the % scale 0 is the no-effect control and ±100 the full control effect; potency means the concentration at half of the fitted maximal effect.

SMILES	BLM helicase inh	TDP1 block	GCN5L2 inh	KDM4E inh	RECQ1 inh-1	APE1 inh	RECQ1 conf	RECQ1 ADP FP	others
CCC(=O)N1CCc2cc(Br)cc(S(=O)(=O)CCC(=O)NCCc3cccc(C)c3)c21	3.1%	0.0%	2.4%	.	.	.	.	.
Cn1cnnc1Sc1ccc(/C=C(\CCC(=O)O)c2nc3ccccc3s2)cc1[N+](=O)[O-]	-4.7%	-5.8%	-7.2%	-21.6%	14.3%	18.9%	10.6%	0.7%
O=C(CN1C(=O)c2cccc3cccc1c23)Nc1cccnc1	-10.4%	-4.2%	-11.3%	1.5%	-0.5%	-1.0%	.	.
CSCC[C@H](NC(=O)[C@@H]1CCCN1C(=O)CNC(=O)[C@H](CCCCN)NC(=O)[C@H](Cc1cnc[nH]1)NC(=O)[C@H](CO)NC(=O)[C@H](CC(C)C)NC(=O)[C@H](CCCN=C(N)N)NC(=O)[C@@H]1CCCN1C(=O)[C@H](CCCN=C(N)N)NC(=O)[C@@H]1CCC(=O)N1)C(=O)N1CCC[C@H]1C(=O)N[C@@H](Cc1ccccc1)C(=O)O	5.4%	11.5%	6.2%	.	18.3%	.	.	.
CCN(CC)c1ccc(NC(=O)CCCOc2cccc(C)c2)cc1	-12.5%	6.1%	-9.8%	-1.1%	-13.9%	3.6%	.	.
COc1c(C(CC(C)C)OC(C)=O)ccc2c1C(=O)OCc1cc(C)cc(O)c1O2 (stereo unspecified)	-20.1%	.	-26.6%	-2.6%	?	-6.0%	.	.	RECQ1 inh-2=-12.8%
CO/S(=N\S(=O)(=O)c1ccc(Cl)cc1)c1ccc([N+](=O)[O-])cc1 (stereo unspecified)	.	.	-11.5%	.	.	.	.	.
COc1ccc(-n2c(O)c(/C=N/Nc3nc(C)cc(C)n3)c3ccccc3c2=O)cc1OC	-25.1%	10.1%	1.0%	?	-12.5%	1.2%	.	.
CCNC(=O)COC(=O)c1cc(-c2ccco2)nc2ccccc12	?	?	-19.5%	?	28.2µM*	25.1µM*	.	.	RECQ1 inh-2=?
Oc1ccc(NCc2ccccc2OCc2ccc(Cl)cc2)cc1	-23.5%	2.1%	-28.6%	.	.	.	.	.
CCC(=O)NC(c1ccc(Br)o1)c1cc(Cl)c2cccnc2c1O (stereo unspecified)	.	1.0%	.	.	.	.	.	.
CCOC(=O)c1sc(NC(=O)CSc2n[nH]c(-c3ccccc3)n2)c(C#N)c1C	-11.4%	9.5%	-11.6%	?	i	4.4%	.	.
Cc1ccc(S(=O)(=O)N(C)C)cc1NC(=O)COC(=O)c1n[nH]c(=O)c2ccccc12	3.4%	1.8%	-0.1%	2.3%	-5.4%	1.7%	13.2%	?
COc1ccc(Cn2ncc3c4sc(C)cc4n(C)c3c2=O)cc1F	.	-3.2%	.	.	.	.	.	.
Cc1ccc(C(=O)N/C(=C/c2ccccc2)C(=O)NC(Cc2ccccc2)C(=O)O)cc1 (stereo unspecified)	-0.4%	1.1%	-0.9%	3.2%	1.9%	3.9%	.	.
CCCn1c(CCC(=O)O)nc2cc(S(=O)(=O)N3CCCC3)ccc21	-5.7%	.	-3.8%	-2.0%	-5.1%	-3.4%	112µM*	?
C=CCn1c(SCC(=O)NCC2CCCO2)nc2scc(-c3ccco3)c2c1=O (stereo unspecified)	-23.2%	50.1µM*	-16.9%	1.0%	?	?	.	.	RECQ1 inh-2=?
c1ccc(P(c2ccccc2)c2cnc3ccccn23)cc1	.	3.9%	.	.	.	.	.	.
O=C1c2ccccc2C(=O)c2c(NCCCN(CCO)CCO)cccc21	15.8µM*	4.3%	22.4%	-3.0%	20µM*	?	.	.	RECQ1 inh-2=17.8µM*
O=C(O)CC/C(=N/NC(=O)c1cn(-c2ccccc2)nc1-c1ccccc1)C(=O)O	6.8%	-1.9%	-0.8%	2.9%	i	2.6%	2.9%	-7.4%
Cc1c(NC(=O)COC(=O)c2cc(-c3cccc4ccccc34)nc3ccccc23)c(=O)n(-c2ccccc2)n1C	-2.3%	3.2%	-9.0%	i	?	-3.5%	.	.	RECQ1 inh-2=?
Cc1cc(C(=O)CSc2nc3ccccc3c(=O)n2C)c(C)n1CC1CCCO1 (stereo unspecified)	-0.5%	2.4%	-1.2%	-0.2%	-10.7%	17.8%	.	.
CCOC(=O)C1=C(N)n2c(s/c(=C\c3ccco3)c2=O)=C(C(=O)OCC)C1c1ccco1 (stereo unspecified)	-11.3%	3.1%	?	-25.5%	?	?	.	.	RECQ1 inh-2=?
C=Cc1nc(Nc2cc(F)cc(F)c2)nc(NC2CCCC2)n1	.	1.7%	.	.	.	.	.	.
O=C(O)c1cccc(Cl)c1Cl	.	5.9%	.	.	-1.0%	2.1%	.	.
C[C@@H]1CN2[C@H](c3ccc(Br)cc3)[C@H](C)CC[C@H]2C(=O)O1	2.3%[12.4 µM]	5.8%[21 µM]	.	.	i[11.5 µM]	27.1%[12.4 µM]	.	.
N#C/C=C(/N)c1ccc(Br)cc1	-1.7%	2.8%	-5.1%	-9.6%	?	-5.0%	.	.	RECQ1 inh-2=6.6%
CCOC(=O)C1=C(N)n2c(s/c(=C\c3ccco3)c2=O)=C(C(=O)OC(C)C)C1c1ccco1 (stereo unspecified)	-11.8%	12.9%[56.1 µM]	-8.3%	?	31.6µM*	?	.	.	RECQ1 inh-2=-25.8%
CN1/C(=C\C=C2/SC(=S)N(CC(=O)O)C2=O)C(C)(C)c2ccccc21	14.1µM*	5.4%	-23.0%	-6.7%	25.1µM*	25.1µM*	39.8µM*	3.16µM*
CCn1c(CCC(=O)O)nc2cc(S(=O)(=O)N3CCOCC3)ccc21	.	1.2%	-1.5%	.	.	28.0%	.	.
